# According to the supplement of paper PMC8728848:
# Only a selection was taken, and the strongest signals are over-represented in it overall.
# B1: AFCNVH (Aspergillus fumigatus) (protein)
# chain: MSLRGFHTTCDTIVLKDKHILSSRCKRPDGTYSFSEIDLNDCLGNNNGKFVWGGESFVDSASQVNLALEGGEGRPMLHAQLNDWHGSVQSASVNLGECIQNEAGGLEYMHC
# Columns and labels:
# Test in all cases: glycan array binding signal (z-score within array); higher = stronger binding
# Details in all cases: glycan notation: IUPAC condensed, linker removed
# [1] = target: Fuc(a1-2)Gal(b1-4)Fuc(a1-3)]GlcNAc(b1-2)Man(a1-3)[Fuc(a1-2)Gal(b1-4)[Fuc(a1-3)]GlcNAc(b1-2)Man(a1-6)]Man(b1-4)GlcNAc(b1-4)GlcNAc
# Summary of the method: (§1)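 Arrays were curated from the Consortium for Functional Glycomics database, 3228 in total, and kept only where the protein sequence was available. Binding is expressed as a within-array Z-score. This score was averaged across arrays of the same protein sequence at different concentrations or buffers and across linkers, and negative values can be read as non-binding.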
# [2] = target: Fuc(a1-2)Gal(b1-4)GlcNAc(b1-2)Man(a1-3)[Fuc(a1-2)Gal(b1-4)GlcNAc(b1-2)Man(a1-6)]Man(b1-4)GlcNAc(b1-4)[Fuc(a1-6)]GlcNAc
# Summary of the method: as §1
# [3] = target: Fuc(a1-2)Gal(b1-4)GlcNAc(b1-2)[Fuc(a1-2)Gal(b1-4)GlcNAc(b1-4)]Man(a1-3)[Fuc(a1-2)Gal(b1-4)GlcNAc(b1-2)Man(a1-6)]Man(b1-4)GlcNAc(b1-4)GlcNAc
# Summary of the method: as §1
# [4] = target: Fuc(a1-2)[Gal(a1-3)]Gal(b1-3)GlcNAc(b1-2)Man(a1-3)[Fuc(a1-2)[Gal(a1-3)]Gal(b1-3)GlcNAc(b1-2)Man(a1-6)]Man(b1-4)GlcNAc(b1-4)[Fuc(a1-6)]GlcNAc
# Summary of the method: as §1
# [5] = target: Fuc(a1-2)[Gal(a1-4)]Gal(b1-4)GlcNAc
# Summary of the method: as §1
# [6] = target: Fuc(a1-3)[Gal(b1-4)]Glc6S
# Summary of the method: as §1
# [7] = target: Fuc(a1-3)[Gal(b1-4)]GlcNAc6S
# Summary of the method: as §1
# [8] = target: Fuc(a1-3)[GalNAc(b1-4)]GlcNAc6S
# Summary of the method: as §1
# [9] = target: Gal(a1-3)Gal(b1-3)GlcNAc
# Summary of the method: as §1
# [10] = target: Gal(a1-3)GalNAc
# Summary of the method: as §1
# [11] = target: Gal(b1-3)GalNAc(b1-3)Gal(a1-4)Gal(b1-4)Glc
# Summary of the method: as §1
# [12] = target: Gal(b1-3)GlcNAc(b1-6)Gal(b1-4)GlcNAc
# Summary of the method: as §1
# [13] = target: Gal(b1-3)[Neu5Ac(a2-6)]GalNAc
# Summary of the method: as §1
# [14] = target: Gal(b1-4)GlcNAc(b1-2)[Gal(b1-4)GlcNAc(b1-6)]Man(a1-6)[Gal(b1-4)GlcNAc(b1-2)Man(a1-3)]Man(b1-4)GlcNAc(b1-4)[Fuc(a1-6)]GlcNAc
# Summary of the method: as §1
# [15] = target: Gal(b1-4)GlcNAc(b1-3)Gal(b1-4)GlcNAc(b1-3)[Gal(b1-4)GlcNAc(b1-3)Gal(b1-4)GlcNAc(b1-6)]GalNAc
# Summary of the method: as §1
# [16] = target: Gal(b1-4)GlcNAc(b1-3)[GlcNAc(b1-6)]Gal(b1-4)GlcNAc
# Summary of the method: as §1
# [17] = target: GalNAc(a1-3)GalNAc(b1-3)Gal(a1-4)Gal(b1-4)Glc
# Summary of the method: as §1
# [18] = target: GalNAc(b1-3)Gal(a1-6)Gal(b1-4)Glc
# Summary of the method: as §1
# [19] = target: GalNAc(b1-4)GlcNAc(b1-2)Man
# Summary of the method: as §1
# [20] = target: GalNAc(b1-4)GlcNAc(b1-2)Man(a1-3)[GalNAc(b1-4)GlcNAc(b1-2)Man(a1-6)]Man(b1-4)GlcNAc(b1-4)GlcNAc
# Summary of the method: as §1
# [21] = target: GalNAc3S(b1-4)GlcNAc
# Summary of the method: as §1
# [22] = target: GlcNAc(a1-3)Gal(b1-4)GlcNAc
# Summary of the method: as §1
# [23] = target: GlcNAc(a1-4)Gal(b1-4)GlcNAc(b1-3)Gal(b1-4)Glc
# Summary of the method: as §1
# [24] = target: GlcNAc(b1-2)Man(a1-3)[GlcNAc(b1-2)Man(a1-6)]Man(b1-4)GlcNAc(b1-4)GlcNAc
# Summary of the method: as §1
# [25] = target: GlcNAc(b1-2)Man(a1-3)[GlcNAc(b1-4)][GlcNAc(b1-2)Man(a1-6)]Man(b1-4)GlcNAc(b1-4)GlcNAc
# Summary of the method: as §1
# [26] = target: GlcNAc(b1-2)[GlcNAc(b1-6)]Man(a1-6)[GlcNAc(b1-2)Man(a1-3)]Man(b1-4)GlcNAc(b1-4)GlcNAc
# Summary of the method: as §1
# [27] = target: GlcNAc(b1-3)Gal(b1-4)Glc
# Summary of the method: as §1
# [28] = target: GlcNAc(b1-3)Gal(b1-4)GlcNAc(b1-3)Gal(b1-4)GlcNAc(b1-2)[GlcNAc(b1-3)Gal(b1-4)GlcNAc(b1-3)Gal(b1-4)GlcNAc(b1-6)]Man(a1-6)[GlcNAc(b1-3)Gal(b1-4)GlcNAc(b1-3)Gal(b1-4)GlcNAc(b1-2)Man(a1-3)]Man(b1-4)GlcNAc(b1-4)[Fuc(a1-6)]GlcNAc
# Summary of the method: as §1
# [29] = target: GlcNAc(b1-3)Gal(b1-4)GlcNAc(b1-3)Gal(b1-4)GlcNAc(b1-3)Gal(b1-4)GlcNAc(b1-2)Man(a1-3)[GlcNAc(b1-3)Gal(b1-4)GlcNAc(b1-3)Gal(b1-4)GlcNAc(b1-3)Gal(b1-4)GlcNAc(b1-2)Man(a1-6)]Man(b1-4)GlcNAc(b1-4)GlcNAc
# Summary of the method: as §1
# [30] = target: GlcNAc(b1-3)Gal(b1-4)GlcNAc(b1-3)Gal(b1-4)GlcNAc(b1-3)Gal(b1-4)GlcNAc(b1-2)[GlcNAc(b1-3)Gal(b1-4)GlcNAc(b1-3)Gal(b1-4)GlcNAc(b1-3)Gal(b1-4)GlcNAc(b1-6)]Man(a1-6)[GlcNAc(b1-3)Gal(b1-4)GlcNAc(b1-3)Gal(b1-4)GlcNAc(b1-3)Gal(b1-4)GlcNAc(b1-2)Man(a1-3)]Man(b1-4)GlcNAc(b1-4)[Fuc(a1-6)]GlcNAc
# Summary of the method: as §1
# [31] = target: GlcNAc(b1-3)Gal(b1-4)GlcNAc(b1-3)Gal(b1-4)GlcNAc(b1-3)Gal(b1-4)GlcNAc(b1-3)Gal(b1-4)GlcNAc(b1-2)Man(a1-3)[GlcNAc(b1-3)Gal(b1-4)GlcNAc(b1-3)Gal(b1-4)GlcNAc(b1-3)Gal(b1-4)GlcNAc(b1-3)Gal(b1-4)GlcNAc(b1-2)Man(a1-6)]Man(b1-4)GlcNAc(b1-4)[Fuc(a1-6)]GlcNAc
# Summary of the method: as §1
# [32] = target: GlcNAc(b1-3)Gal(b1-4)GlcNAc(b1-3)Gal(b1-4)GlcNAc(b1-3)Gal(b1-4)GlcNAc(b1-3)Gal(b1-4)GlcNAc(b1-2)[GlcNAc(b1-3)Gal(b1-4)GlcNAc(b1-3)Gal(b1-4)GlcNAc(b1-3)Gal(b1-4)GlcNAc(b1-3)Gal(b1-4)GlcNAc(b1-6)]Man(a1-6)[GlcNAc(b1-3)Gal(b1-4)GlcNAc(b1-3)Gal(b1-4)GlcNAc(b1-3)Gal(b1-4)GlcNAc(b1-3)Gal(b1-4)GlcNAc(b1-2)Man(a1-3)]Man(b1-4)GlcNAc(b1-4)[Fuc(a1-6)]GlcNAc
# Summary of the method: as §1
# [33] = target: GlcNAc(b1-3)[GlcNAc(b1-4)][GlcNAc(b1-6)]GlcNAc
# Summary of the method: as §1
# [34] = target: GlcNAc(b1-4)GlcNAc(b1-4)GlcNAc(b1-4)GlcNAc(b1-4)GlcNAc
# Summary of the method: as §1
# [35] = target: GlcNAc(b1-6)GalNAc
# Summary of the method: as §1
# [36] = target: Kdn(a2-3)Gal(b1-4)[Fuc(a1-3)]GlcNAc
# Summary of the method: as §1
# [37] = target: Man(a1-2)Man(a1-3)[Man(a1-2)Man(a1-6)]Man(a1-6)[Man(a1-2)Man(a1-2)Man(a1-3)]Man(b1-4)GlcNAc(b1-4)GlcNAc
# Summary of the method: as §1
# [38] = target: Man(b1-4)GlcNAc
# Summary of the method: as §1
# [39] = target: Neu5Ac(a2-3)Gal(b1-3)GlcNAc(b1-2)[Neu5Ac(a2-3)Gal(b1-3)GlcNAc(b1-4)]Man(a1-6)[Neu5Ac(a2-3)Gal(b1-3)GlcNAc(b1-2)Man(a1-3)]Man(b1-4)GlcNAc(b1-4)GlcNAc
# Summary of the method: as §1
# [40] = target: Neu5Ac(a2-3)Gal(b1-3)GlcNAc(b1-3)GalNAc
# Summary of the method: as §1
# [41] = target: Neu5Ac(a2-3)Gal(b1-3)GlcNAc6S
# Summary of the method: as §1
# [42] = target: Neu5Ac(a2-3)Gal(b1-3)[Fuc(a1-4)]GlcNAc(b1-3)Gal(b1-4)[Fuc(a1-3)]GlcNAc
# Summary of the method: as §1
# [43] = target: Neu5Ac(a2-3)Gal(b1-3)[Neu5Ac(a2-6)]GlcNAc(b1-3)[Fuc(a1-3)[Gal(b1-4)]GlcNAc(b1-6)]Gal(b1-4)Glc
# Summary of the method: as §1
# [44] = target: Neu5Ac(a2-3)Gal(b1-3)]Neu5Ac(a2-3)Gal(b1-4)]GlcNAc
# Summary of the method: as §1
# [45] = target: Neu5Ac(a2-3)Gal(b1-4)GlcNAc(b1-2)[Neu5Ac(a2-3)Gal(b1-4)GlcNAc(b1-4)]Man(a1-3)[GlcNAc(b1-4)][Neu5Ac(a2-3)Gal(b1-4)GlcNAc(b1-2)[Neu5Ac(a2-3)Gal(b1-4)GlcNAc(b1-6)]Man(a1-6)]Man(b1-4)GlcNAc(b1-4)GlcNAc
# Summary of the method: as §1
# [46] = target: Neu5Ac(a2-3)Gal(b1-4)GlcNAc(b1-3)Gal(b1-4)[Fuc(a1-3)]GlcNAc
# Summary of the method: as §1
# [47] = target: Neu5Ac(a2-3)Gal(b1-4)GlcNAc(b1-3)GalNAc
# Summary of the method: as §1
# [48] = target: Neu5Ac(a2-3)GalNAc(b1-4)GlcNAc
# Summary of the method: as §1
# [49] = target: Neu5Ac(a2-8)Neu5Ac(a2-3)Gal(b1-3)GalNAc(b1-4)[Neu5Ac(a2-3)]Gal(b1-4)Glc
# Summary of the method: as §1
# [50] = target: Neu5Ac(a2-8)Neu5Gc(a2-3)Gal(b1-4)GlcNAc
# Summary of the method: as §1
# [51] = target: Neu5Gc(a2-3)Gal(b1-4)Glc
# Summary of the method: as §1
binder,measurement,setting,value
B1,glycan array binding signal (z-score),[1],-0.233
same,glycan array binding signal (z-score),[2],-0.175
same,glycan array binding signal (z-score),[3],-0.277
same,glycan array binding signal (z-score),[4],-0.326
same,glycan array binding signal (z-score),[5],0.231
same,glycan array binding signal (z-score),[6],-0.331
same,glycan array binding signal (z-score),[7],-0.372
same,glycan array binding signal (z-score),[8],0.612
same,glycan array binding signal (z-score),[9],-0.453
same,glycan array binding signal (z-score),[10],-0.37
same,glycan array binding signal (z-score),[11],-0.212
same,glycan array binding signal (z-score),[12],-0.391
same,glycan array binding signal (z-score),[13],-0.504
same,glycan array binding signal (z-score),[14],-0.378
same,glycan array binding signal (z-score),[15],-0.168
same,glycan array binding signal (z-score),[16],4.53
same,glycan array binding signal (z-score),[17],-0.347
same,glycan array binding signal (z-score),[18],-0.462
same,glycan array binding signal (z-score),[19],4.18
same,glycan array binding signal (z-score),[20],4.08
same,glycan array binding signal (z-score),[21],1.43
same,glycan array binding signal (z-score),[22],4.61
same,glycan array binding signal (z-score),[23],3.99
same,glycan array binding signal (z-score),[24],-0.164
same,glycan array binding signal (z-score),[25],4.58
same,glycan array binding signal (z-score),[26],-0.203
same,glycan array binding signal (z-score),[27],-0.196
same,glycan array binding signal (z-score),[28],3.73
same,glycan array binding signal (z-score),[29],4.24
same,glycan array binding signal (z-score),[30],3.78
same,glycan array binding signal (z-score),[31],1.62
same,glycan array binding signal (z-score),[32],4.73
same,glycan array binding signal (z-score),[33],-0.338
same,glycan array binding signal (z-score),[34],3.83
same,glycan array binding signal (z-score),[35],1.1
same,glycan array binding signal (z-score),[36],-0.455
same,glycan array binding signal (z-score),[37],-0.336
same,glycan array binding signal (z-score),[38],-0.3
same,glycan array binding signal (z-score),[39],-0.439
same,glycan array binding signal (z-score),[40],-0.385
same,glycan array binding signal (z-score),[41],-0.204
same,glycan array binding signal (z-score),[42],-0.305
same,glycan array binding signal (z-score),[43],-0.416
same,glycan array binding signal (z-score),[44],-0.242
same,glycan array binding signal (z-score),[45],-0.351
same,glycan array binding signal (z-score),[46],-0.398
same,glycan array binding signal (z-score),[47],-0.339
same,glycan array binding signal (z-score),[48],-0.24
same,glycan array binding signal (z-score),[49],-0.287
same,glycan array binding signal (z-score),[50],-0.48
same,glycan array binding signal (z-score),[51],-0.447
